Results published in PubChem BioAssay AID540308 (The Scripps Research Institute Molecular Screening Center, 2011).
In all, about 360,000 compounds went through this assay and about 3,500 (0.97%) were called active.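 Rule for the calls: active = activation above a per-plate cutoff, the mean activation of sample wells on that plate plus 3 SD (cut at about 8% in these data); inactive = the rest.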 Many of the other results were omitted from the sample, so actives are more common in it than they were.

target: Melanocortin receptor 4 (Homo sapiens) (UniProt P32245); experiment: activators of MC4R beta-arrestin recruitment – cell-based, luminescence, agonist arm of biased-ligand search, primary screen (AID 540308); conditions: U2OS MC4R beta-arrestin complementation, at 8.9 µM, stronger effect = higher value, percent of melanotan II response, DMSO zero
Sequence (P32245 whole entry, looked up): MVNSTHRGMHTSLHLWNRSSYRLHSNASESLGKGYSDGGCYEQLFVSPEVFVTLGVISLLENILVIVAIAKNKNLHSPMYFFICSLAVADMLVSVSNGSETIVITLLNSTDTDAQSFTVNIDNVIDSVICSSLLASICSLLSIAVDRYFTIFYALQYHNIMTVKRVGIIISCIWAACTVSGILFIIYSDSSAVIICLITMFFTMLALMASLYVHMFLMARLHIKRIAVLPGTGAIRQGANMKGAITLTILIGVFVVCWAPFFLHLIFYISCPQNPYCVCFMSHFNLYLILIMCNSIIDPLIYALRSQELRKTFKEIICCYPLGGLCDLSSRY

Compound | activation
COC(=O)c1ccccc1NC(=O)CSc1nnnn1C | -1.06% (inactive)
Cc1c(C(=O)NCC2CC2)sc(=O)n1Cc1cccc(F)c1 | 1.11% (inactive)
COc1cc(/C=C(/NC(=O)c2ccccc2)C(=O)Nc2cccc(O)c2)c([N+](=O)[O-])cc1OC | 0.1% (inactive)
COc1ccc(S(=O)(=O)Nc2ccc3cn[nH]c3c2)cc1[N+](=O)[O-] | -0.37% (inactive)
COc1cc(NC(=O)c2[nH]cnc2C(N)=O)cc(C(=O)Nc2cccc(C(F)(F)F)c2)c1 | 1.84% (inactive)
Cc1ccc(C(O)c2ncc(-c3ccccc3F)[nH]2)cc1F (stereo not drawn) | -0.39% (inactive)
O=C(c1ccccc1Oc1ccccc1)N1CCN(c2ccc(F)cc2)CC1 | -0.88% (inactive)
CCCNC(=O)c1cc(C2CCCN(C(=O)c3ccc4c(c3)CCO4)C2)on1 (stereo not drawn) | -0.64% (inactive)
COc1ccc(NC(=O)c2sc(=O)n(Cc3ccc(S(=O)(=O)N(C)C)cc3)c2C)cc1 | -1.44% (inactive)
COc1ccc(NC(=O)C2(C)Cc3c(-c4cccc(NC(C)=O)c4)ccnc3O2)cc1 (stereo not drawn) | -0.48% (inactive)
COc1ccc(CC(N)c2csc(NC(=O)Nc3ccc(C(C)C)cc3)n2)cc1 (stereo not drawn) | 4.05% (inactive)
CCN1CCC2(CC1)N=C(c1ccc(F)cc1)C(=S)N2C(=O)c1ccc(C)cc1 | 11.5% (active)
COc1cccc2cc(-c3cc(=O)oc4cc(C)c(O)cc34)oc12 | 1.6% (inactive)
Cc1ccc(C(=O)Nc2ccc(NC(=O)c3cccs3)cc2)c(C)c1 | 13.3% (active)
Cc1ccc2nc(-c3ccc(SCC(=O)Nc4cc(C)on4)nc3)[nH]c2c1 | -0.33% (inactive)
COC(=O)c1cc(S(=O)(=O)N2CCN(c3cc(C)ccc3C)CC2)c[nH]1 | 9.07% (active)
Cc1ccc(Cc2cnc(N)s2)o1 | 0.06% (inactive)
CC1(C)CN(Cc2cccnc2)C(=O)[C@H]1CC(=O)Nc1ccc(Br)cc1 | -2.67% (inactive)
COc1ccc(/C=N/NC(=O)Nc2ccc3nsnc3c2)c(OC)c1 | 13.5% (active)
CC1(C(=O)N/N=C/c2cc3c(cc2Br)OCO3)CC1(Br)Br (stereo not drawn) | -3.59% (inactive)
COc1cc(C2C(C(=O)Nc3ccc(F)cc3)=C(C)Nc3nc(CCCO)nn32)cc(OC)c1OC (stereo not drawn) | -1.43% (inactive)
Cn1c(=S)sc2ccc3ccccc3c21 | 18.2% (active)
COc1cc(Cn2c3ccc(NC(=O)CC(C)c4ccccc4)cc3c(=O)n2C)ccc1F (stereo not drawn) | 1.46% (inactive)
